In all, about 2,900 compounds were measured (“NF-kB SEAP reporter activity, fold change vs agonist alone”: median about 0.99, highest 2% from about 2.6 on). For the sample, the highest values were picked, then their nearest neighbours and some compounds at random.
Assays:
RAW-Dual [1] = assay: NF-kB SEAP reporter activity, fold change vs agonist alone; cytotoxicity flag (confluency mask): not cytotoxic; higher = enhanced NF-kB activity
Method in brief: (§1)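 After 50 nL of library stock was delivered by pin tool to RAW-Dual macrophages (50,000 cells/well, DMEM, 384-well plates), a PRR agonist was added 1 h later and the plates were kept at 37 °C, 5% CO2. Twenty hours later, IRF was read from supernatant by QuantiLuc luminescence and NF-κB by QuantiBlue absorbance at 620 nm. Reporter activity is stated as fold change over agonist-alone wells. Wells with IncuCyte confluency under 70% of agonist controls in both mask sets were counted as cytotoxic.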

RAW-Dual [2] = assay: NF-kB SEAP reporter activity, fold change vs agonist alone; higher = enhanced NF-kB activity
Method in brief: as §1

RAW-Dual [3] = assay: NF-kB SEAP reporter activity, fold change vs agonist alone; cytotoxicity flag (confluency mask): cytotoxic (confluency <70% of control); higher = enhanced NF-kB activity
Method in brief: as §1

[4] = agonist: ODN 1826 (TLR9) 0.5 ug/mL
[5] = agonist: Pam2CSK4 (TLR2/6) 0.1 ug/mL
[6] = agonist: Pam3CSK4 (TLR2/1) 0.1 ug/mL
[7] = library stock concentration (final ~1000-fold dilution): 10 mM, cytotoxicity flag (confluency mask): not cytotoxic, agonist: Imiquimod (TLR7) […]
[8] = library stock concentration (final ~1000-fold dilution): 10 mM, cytotoxicity flag (confluency mask): not cytotoxic, agonist: MPLA (TLR4) […]

NCC1OC(OC2C(CO)OC(OC3C(O)C(N)CC(N)C3OC3OC(CO)C(O)C(O)C3N)C2O)C(N)C(O)C1O.O=S(=O)(O)O (centres undefined) (library stock concentration (final ~1000-fold dilution): 10 mM water)
NF-kB SEAP reporter activity (RAW-Dual [1]; agonist: LPS (TLR4) 0.1 ug/mL): 1.05 | NF-kB SEAP reporter activity (RAW-Dual [1]; [4]): 1.24 | NF-kB SEAP reporter activity (RAW-Dual [1]; [5]): 1.27 | NF-kB SEAP reporter activity (RAW-Dual [1]; [6]): 1.03

NCC1OC(OC2C(CO)OC(OC3C(O)C(N)CC(N)C3OC3OC(CO)C(O)C(O)C3N)C2O)C(N)C(O)C1O.O=S(=O)(O)O (centres undefined)
NF-kB SEAP reporter activity (RAW-Dual [2]; library stock concentration (final ~1000-fold dilution): 10 mM water, cytotoxicity flag (confluency mask): not cytotoxic, agonist: Imiquimod (TLR7) […]): 0.946 | NF-kB SEAP reporter activity (RAW-Dual [2]; library stock concentration (final ~1000-fold dilution): 10 mM water, cytotoxicity flag (confluency mask): not cytotoxic, agonist: MPLA (TLR4) […]): 1.03

CC(C)(C)NCC(O)COc1ccccc1C1CCCC1.CC(C)(C)NCC(O)COc1ccccc1C1CCCC1.O=S(=O)(O)O (centres undefined) (library stock concentration (final ~1000-fold dilution): 10 mM)
NF-kB SEAP reporter activity (RAW-Dual [1]; agonist: LPS (TLR4) 0.1 ug/mL): 0.844 | NF-kB SEAP reporter activity (RAW-Dual [1]; [4]): 1.08 | NF-kB SEAP reporter activity (RAW-Dual [1]; [5]): 0.857 | NF-kB SEAP reporter activity (RAW-Dual [1]; [6]): 0.842

CC(C)(C)NCC(O)COc1ccccc1C1CCCC1.CC(C)(C)NCC(O)COc1ccccc1C1CCCC1.O=S(=O)(O)O (centres undefined)
NF-kB SEAP reporter activity (RAW-Dual [2]; [7]): 1.29 | NF-kB SEAP reporter activity (RAW-Dual [2]; [8]): 1.32

CN1CCc2c(c3ccccc3n2Cc2ccc(C(=O)NO)cc2)C1
NF-kB SEAP reporter activity (RAW-Dual [2]; [7]): 1 | NF-kB SEAP reporter activity (RAW-Dual [2]; [8]): 1.11

CN1CCc2c(c3ccccc3n2Cc2ccccc2)C1.CN1CCc2c(c3ccccc3n2Cc2ccccc2)C1.O=S(=O)(O)c1cccc2c(S(=O)(=O)O)cccc12
NF-kB SEAP reporter activity (RAW-Dual [2]; library stock concentration (final ~1000-fold dilution): 2 mM, cytotoxicity flag (confluency mask): not cytotoxic, agonist: MPLA (TLR4) […]): 1.15

CN1CCc2c(c3ccccc3n2Cc2ccc(C(=O)NO)cc2)C1.Cl
NF-kB SEAP reporter activity (RAW-Dual [2]; [7]): 2.44 | NF-kB SEAP reporter activity (RAW-Dual [2]; [8]): 2.55

CN1CCc2c(c3ccccc3n2Cc2ccccc2)C1.CN1CCc2c(c3ccccc3n2Cc2ccccc2)C1.O=S(=O)(O)c1cccc2c(S(=O)(=O)O)cccc12 (library stock concentration (final ~1000-fold dilution): 2 mM)
NF-kB SEAP reporter activity (RAW-Dual [1]; agonist: LPS (TLR4) 0.1 ug/mL): 1.29 | NF-kB SEAP reporter activity (RAW-Dual [1]; [4]): 0.722 | NF-kB SEAP reporter activity (RAW-Dual [1]; [5]): 0.952 | NF-kB SEAP reporter activity (RAW-Dual [1]; [6]): 0.958

CN1CCc2c(c3ccccc3n2Cc2ccc(C(=O)NO)cc2)C1.Cl (library stock concentration (final ~1000-fold dilution): 10 mM)
NF-kB SEAP reporter activity (RAW-Dual [1]; agonist: LPS (TLR4) 0.1 ug/mL): 5.1 | NF-kB SEAP reporter activity (RAW-Dual [1]; [4]): 1.71 | NF-kB SEAP reporter activity (RAW-Dual [1]; [5]): 1.08 | NF-kB SEAP reporter activity (RAW-Dual [1]; [6]): 1.59

CN1CCc2c(c3ccccc3n2Cc2ccc(C(=O)NO)cc2)C1 (library stock concentration (final ~1000-fold dilution): 10 mM)
NF-kB SEAP reporter activity (RAW-Dual [1]; agonist: LPS (TLR4) 0.1 ug/mL): 1.15 | NF-kB SEAP reporter activity (RAW-Dual [1]; [4]): 1.21 | NF-kB SEAP reporter activity (RAW-Dual [1]; [5]): 0.779 | NF-kB SEAP reporter activity (RAW-Dual [1]; [6]): 1.15

CC(C)N(CCC(=O)c1ccc2ccccc2c1)Cc1ccccc1.Cl
NF-kB SEAP reporter activity (RAW-Dual [2]; library stock concentration (final ~1000-fold dilution): 10 mM, cytotoxicity flag (confluency mask): cytotoxic (confluency <70% of control), agonist: Imiquimod (TLR7) […]): 1.07 | NF-kB SEAP reporter activity (RAW-Dual [2]; library stock concentration (final ~1000-fold dilution): 10 mM, cytotoxicity flag (confluency mask): cytotoxic (confluency <70% of control), agonist: MPLA (TLR4) […]): 0.507

CC(C)N(CCC(=O)c1ccc2ccccc2c1)Cc1ccccc1.Cl (library stock concentration (final ~1000-fold dilution): 10 mM)
NF-kB SEAP reporter activity (RAW-Dual [3]; agonist: LPS (TLR4) 0.1 ug/mL): 0.45 | NF-kB SEAP reporter activity (RAW-Dual [3]; [4]): 0.518 | NF-kB SEAP reporter activity (RAW-Dual [3]; [5]): 0.615 | NF-kB SEAP reporter activity (RAW-Dual [3]; [6]): 0.442

O=C(NCCO)c1cccc(-c2cc(Nc3ccc(OC(F)(F)F)cc3)ncn2)c1 (library stock concentration (final ~1000-fold dilution): 10 mM)
NF-kB SEAP reporter activity (RAW-Dual [1]; agonist: LPS (TLR4) 0.1 ug/mL): 1.15 | NF-kB SEAP reporter activity (RAW-Dual [1]; [4]): 0.796 | NF-kB SEAP reporter activity (RAW-Dual [1]; [5]): 0.96 | NF-kB SEAP reporter activity (RAW-Dual [1]; [6]): 1.03

CC1c2cccc(O)c2C(=O)C2=C(O)C3(O)C(=O)C(C(N)=O)=C(O)C(N(C)C)C3C(O)C21 (centres undefined) (library stock concentration (final ~1000-fold dilution): 10 mM)
NF-kB SEAP reporter activity (RAW-Dual [1]; agonist: LPS (TLR4) 0.1 ug/mL): 1.81 | NF-kB SEAP reporter activity (RAW-Dual [1]; [4]): 0.966 | NF-kB SEAP reporter activity (RAW-Dual [1]; [5]): 0.896 | NF-kB SEAP reporter activity (RAW-Dual [1]; [6]): 0.885

CC1c2cccc(O)c2C(=O)C2=C(O)C3(O)C(=O)C(C(N)=O)=C(O)C(N(C)C)C3C(O)C21 (centres undefined)
NF-kB SEAP reporter activity (RAW-Dual [2]; [8]): 1.13

O=C(NCCO)c1cccc(-c2cc(Nc3ccc(OC(F)(F)F)cc3)ncn2)c1
NF-kB SEAP reporter activity (RAW-Dual [2]; [7]): 1.09 | NF-kB SEAP reporter activity (RAW-Dual [2]; [8]): 1.23

Cc1[nH]nc(C(F)(F)F)c1Cc1sc2c(c1C(=O)N1CC(C)(O)CO1)c(=O)n(C)c(=O)n2C(C)C (centres undefined)
NF-kB SEAP reporter activity (RAW-Dual [2]; [7]): 1.11 | NF-kB SEAP reporter activity (RAW-Dual [2]; [8]): 1.25

Cc1cc(Nc2ccc(NC(=O)c3ccc(Nc4ccnc5ccccc45)cc3)cc2)nc(N)n1 (library stock concentration (final ~1000-fold dilution): 10 mM)
NF-kB SEAP reporter activity (RAW-Dual [1]; agonist: LPS (TLR4) 0.1 ug/mL): 2.34 | NF-kB SEAP reporter activity (RAW-Dual [1]; [4]): 0.228 | NF-kB SEAP reporter activity (RAW-Dual [1]; [5]): 0.856 | NF-kB SEAP reporter activity (RAW-Dual [1]; [6]): 1.34

Cc1cc(C)nc(NC(=S)N2CCN(Cc3ccc(C(F)(F)F)cc3)CC2)c1 (library stock concentration (final ~1000-fold dilution): 10 mM)
NF-kB SEAP reporter activity (RAW-Dual [1]; agonist: LPS (TLR4) 0.1 ug/mL): 0.783 | NF-kB SEAP reporter activity (RAW-Dual [1]; [4]): 0.834 | NF-kB SEAP reporter activity (RAW-Dual [1]; [5]): 0.805 | NF-kB SEAP reporter activity (RAW-Dual [1]; [6]): 0.809

O=C(Nc1ccc(OC(F)(F)F)cc1)c1sccc1NCc1ccnc2ccccc12
NF-kB SEAP reporter activity (RAW-Dual [2]; [7]): 1.77 | NF-kB SEAP reporter activity (RAW-Dual [2]; [8]): 2.25

O=C(Nc1ccc(OC(F)(F)F)cc1)c1sccc1NCc1ccnc2ccccc12 (library stock concentration (final ~1000-fold dilution): 10 mM)
NF-kB SEAP reporter activity (RAW-Dual [1]; agonist: LPS (TLR4) 0.1 ug/mL): 2.86 | NF-kB SEAP reporter activity (RAW-Dual [1]; [4]): 1.18 | NF-kB SEAP reporter activity (RAW-Dual [1]; [5]): 0.672 | NF-kB SEAP reporter activity (RAW-Dual [1]; [6]): 1.07

Cc1cc(C)nc(NC(=S)N2CCN(Cc3ccc(C(F)(F)F)cc3)CC2)c1
NF-kB SEAP reporter activity (RAW-Dual [2]; [7]): 0.758 | NF-kB SEAP reporter activity (RAW-Dual [2]; [8]): 0.954

Cc1[nH]nc(C(F)(F)F)c1Cc1sc2c(c1C(=O)N1CC(C)(O)CO1)c(=O)n(C)c(=O)n2C(C)C (centres undefined) (library stock concentration (final ~1000-fold dilution): 10 mM)
NF-kB SEAP reporter activity (RAW-Dual [1]; agonist: LPS (TLR4) 0.1 ug/mL): 1.81 | NF-kB SEAP reporter activity (RAW-Dual [1]; [4]): 1.27 | NF-kB SEAP reporter activity (RAW-Dual [1]; [5]): 0.918 | NF-kB SEAP reporter activity (RAW-Dual [1]; [6]): 1.06

Cc1cc(Nc2ccc(NC(=O)c3ccc(Nc4ccnc5ccccc45)cc3)cc2)nc(N)n1
NF-kB SEAP reporter activity (RAW-Dual [2]; [7]): 1.31 | NF-kB SEAP reporter activity (RAW-Dual [2]; [8]): 2.36

CC(=O)N1CCC(Nc2cc(C(=O)NCC(O)CN3CCc4ccccc4C3)ncn2)CC1 (centres undefined) (library stock concentration (final ~1000-fold dilution): 10 mM)
NF-kB SEAP reporter activity (RAW-Dual [1]; agonist: LPS (TLR4) 0.1 ug/mL): 1.08 | NF-kB SEAP reporter activity (RAW-Dual [1]; [4]): 0.948 | NF-kB SEAP reporter activity (RAW-Dual [1]; [5]): 1.13 | NF-kB SEAP reporter activity (RAW-Dual [1]; [6]): 1.17

Reference: the supplement of paper PMC10037445
